Results taken from PubChem BioAssay AID1030 (National Center for Advancing Translational Sciences (NCATS), 2008).
About 16,000 (7.3%) of roughly 220,000 compounds were called active. Another 25% or so got no clear call; they are omitted. The call rests on the fitted dose curve; in most records, active means well fitted inhibition curve with a large enough effect (not every such curve was filed as active); inconclusive means small, poorly fitted or top-dose-only effect, or another doubt; inactive means no such curve, though single readings can be large or run the other way. Shown is part of a subset that was picked to be rich in actives.

Molecular target: Aldehyde dehydrogenase 1A1 (Homo sapiens) (UniProt P00352)
Test: qHTS Assay for Inhibitors of Aldehyde Dehydrogenase 1 (ALDH1A1);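 on activity, negative = inhibition: plate controls were no enzyme wells and a reference inhibitor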
Details: Purified ALDH1A1, NADH fluorescence, propionaldehyde substrate; series mostly up to 75.3 µM; activity, negative = inhibition: at the top concentration
Potency means the concentration at half of the fitted maximal effect.

Sequence of Aldehyde dehydrogenase 1A1 (Homo sapiens) (P00352 whole entry, looked up): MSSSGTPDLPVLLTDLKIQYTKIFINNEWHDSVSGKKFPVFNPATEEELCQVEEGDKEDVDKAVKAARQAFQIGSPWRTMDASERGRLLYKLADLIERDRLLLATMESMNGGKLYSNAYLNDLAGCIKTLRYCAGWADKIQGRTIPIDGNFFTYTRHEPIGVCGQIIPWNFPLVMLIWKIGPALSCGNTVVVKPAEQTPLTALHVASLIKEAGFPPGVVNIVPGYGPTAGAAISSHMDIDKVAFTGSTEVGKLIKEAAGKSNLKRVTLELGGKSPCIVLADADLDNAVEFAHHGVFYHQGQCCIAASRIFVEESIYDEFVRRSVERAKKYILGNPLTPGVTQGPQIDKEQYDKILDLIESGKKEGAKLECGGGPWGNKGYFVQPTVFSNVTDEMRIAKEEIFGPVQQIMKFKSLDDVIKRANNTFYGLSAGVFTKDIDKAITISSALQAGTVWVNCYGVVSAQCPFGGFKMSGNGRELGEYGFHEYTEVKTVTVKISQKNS

activity, negative = inhibition, inactive:
CC(=O)OC1C([N+]2(C)CCCCC2)C[C@H]2C3CC[C@H]4C[C@H](OC(C)=O)C([N+]5(C)CCCCC5)CC4(C)C3CCC12C (stereo partly drawn) -0.578%
CC(=O)N/N=C(\C)c1ccc(Br)cc1Br 12%
CSc1ncccc1C(=O)N1CCCC(CCC(=O)NCc2ccccc2F)C1 (stereo not drawn) -1.19%
O=C(CSc1ccc(-c2cccs2)nn1)Nc1ccccc1F -4.56%
CCN(CC)CCCNC(=O)c1ccc2c(=O)n(Cc3ccc4c(c3)OCO4)c(=S)[nH]c2c1 -10.2%
CC(=O)c1c(C)[nH]c(C(=O)NCc2ccc(C)cc2)c1C -5.82%
O=C(O)CSc1nccc2ccccc12 9.04%
Cc1nn(Cc2ccc(Cl)cc2)c(Cl)c1/C=N/NC(=O)CNc1ccccc1F 21.3%
O=C(NC1CCCCC1)c1cc([N+](=O)[O-])ccc1N1CCOCC1 -8.05%
O=C(CCNC(=O)Cn1ccc2ccccc2c1=O)NCCC1=CCCCC1 -8.45%
Cc1ccc(CN2CCN(Cc3ccc(OCCO)cc3)CC2CCO)o1 (stereo not drawn) 6.25%
CCOc1ccc(NC(=O)c2cc(C)nc3ccccc23)cc1 0.296%
CC(=O)NCC(=O)N(Cc1ccco1)C1(C(=O)NC2CCCC2)CCCCC1 -4.75%
C/C(=N\NC(=O)C(N)=O)c1ccc2c(c1)OCCO2 12.7%
CCOc1ccc(S(=O)(=O)Nc2ccncc2)c(C)c1C 3.06%
COc1cccc(/C=N/NC(=O)c2cccc([N+](=O)[O-])c2)c1OS(=O)(=O)c1ccc(C)cc1 -5.06%
O=C(/C=C/c1ccc(F)cc1)NCCNC(=O)/C=C/c1ccc(F)cc1 10.5%
CN(C)C(CNC(=O)Cc1ccc([N+](=O)[O-])cc1)c1ccccc1 (stereo not drawn) 0.871%
Cc1ccnc2nc(C(=O)Nc3nnc(-c4ccccc4)o3)nn12 8.11%
CCOC(=O)CNc1nc(Cl)nc(Nc2ccccc2)n1 2.86%
O=C(COC(=O)c1ccncc1)c1ccccc1 -0.468%
Cc1ccccc1OCCC(=O)OCC(=O)NC(C)c1ccccc1 (stereo not drawn) 4.27%
O=C(Nc1cccc(Cl)c1)c1cc([N+](=O)[O-])ccc1N1CCN(CCO)CC1 -7.69%
CCOc1ccc(C2C(C(=O)O)c3ccccc3C(=O)N2CCN2CCOCC2)cc1 (stereo not drawn) 4.96%
Cc1cccc(C(=O)OCC(=O)NCC(C)C)c1O 4.6%
Cc1ccc(-c2noc(CC(c3ccccc3)c3ccccc3)n2)cc1 -4.15%
CCc1nnc(NC(=O)CSc2nc(SC)ns2)s1 3.53%
COc1ccc(NC(=O)N2CCC(Cc3ccccc3)CC2)cc1 -13.4%
Cc1cc(C(F)(F)F)c(C#N)c(SCC(=O)NC2CC2)n1 10.4%
CN(CC(=O)N1CCN(c2ccccc2)CC1)S(=O)(=O)c1cccs1 7.8%
O=C(CNC(=O)C(c1ccccc1)c1ccccc1)N/N=C\c1ccc2c(c1)OCO2 4.74%
COc1ccc(NC(=O)COC(=O)CNC(=O)C2CCCCC2)cc1 9.02%
COc1cc(OC)nc(NC(=O)CCl)n1 3.91%
COc1ccc(/C(=N\O)c2nccc3cc(OC)c(OC)cc23)cc1OC 14.1%
COc1cccc(-c2nc3n(n2)C(c2ccccc2Cl)C(C(N)=O)=C(C)N3)c1 (stereo not drawn) -1.6%
CCCCC/C=C\C/C=C\CCCCCCCCCC(=O)NCC(=O)O 10.8%
O=C(NC1CC1)c1cccc(Br)c1 2.69%
O=C(N/N=C1\CCSC1)c1cc(Cl)ccc1O 5.93%
O=C(NCc1ccc2c(c1)OCO2)C1CCCN(S(=O)(=O)c2cccs2)C1 (stereo not drawn) -11.1%
CCC(C)(C)NC(=O)CN(C(=O)CCC(=O)Nc1cc(C)ccn1)c1ccc2c(c1)OCCO2 2.32%
O=C(Nc1ccncc1)c1cc2ccccc2o1 2.07%
COc1cc(OC)nc(N/N=C(\c2ccccc2)c2ccncc2)n1 -13.5%
Cc1ccccc1OCCOc1ccc([N+](=O)[O-])cc1/C=N/n1cnnc1 1.94%
Cc1nnc(SCC(=O)N2CCc3ccccc32)n1-c1ccccc1 0.566%
COc1ccc(SCc2noc(C(=O)NCC3CCCO3)c2C(=O)O)cc1 (stereo not drawn) 1.65%
CC(C)(C)c1nnc(N/N=C/c2ccc(O)cc2)n(N)c1=O -9.92%
NCCC(=O)c1ccccc1N -18%
O=C(NC1CCCCC1)C1CCCN(S(=O)(=O)c2ccc(Br)s2)C1 (stereo not drawn) 2.8%
COc1ccc(-c2nc(CN3CCN(c4ncccn4)CC3)c(C)o2)cc1C 7.29%
Cc1nn(C)c(C)c1CN(C(=O)CCc1nnc(Cc2c[nH]c3ccccc23)o1)C(C)C 17%
O=C(c1ccc(S(=O)(=O)c2ccccc2)cc1)N1CCCCCC1 -9.72%
CC1(C)NC(=O)N(CCOc2cccc(Oc3ccccc3)c2)C1=O -11.9%
O=C(O)CCCCOn1ccnc1 -0.454%
CCOC(=O)c1cnc(SCc2nc(N)nc(Nc3ccc(OC)cc3)n2)nc1N 8.96%
Cc1ccccc1C(=O)OC1OC(=O)C(Cl)=C1Nc1ccccc1 (stereo not drawn) -17.1%
CNC(=S)N1CCN(c2ccccn2)CC1 3.36%
COc1cc(-c2nnn(CC(=O)NCc3ccccc3)n2)cc(OC)c1OC 3.6%
O=C1c2ccccc2C(=O)N1c1ccccc1S(=O)C(F)(F)F (stereo not drawn) 12.6%
O=C(Nc1ccc([N+](=O)[O-])cc1)C1(c2ccccc2)CCOCC1 4.59%
CCOC(=O)CNC(=O)N1c2ccccc2Sc2ccccc21 8.51%
COc1ccc(N2C(=O)C(CC(=O)Nc3ccccc3)N(Cc3ccc(OC)c(OC)c3)C2=O)cc1 (stereo not drawn) 2.78%
Cc1cc(NC(=O)CSCc2ccccc2C)no1 -0.887%
Nc1nc(O)c(CC(=O)O)s1 3.26%
Fc1ccc(-c2csc(-c3ccc(C4SCCS4)cc3)n2)cc1F -10.1%
COC(=O)Nc1sc2nc(C)cc(C)c2c1-n1cccc1 2.42%
Cc1ccc(CCCOC(=O)C[N+]2(C)CCCCC2)cc1 5.06%
CCCCC/C=C\C/C=C\CCCCCCCCCC(N)=O -3.54%
COc1ccccc1NC(=O)C[n+]1ccccc1 0.275%
Cc1cn(C2OC[C@@H](O)[C@@H]2CO)c(=O)[nH]c1=O (stereo partly drawn) 9.87%
COc1ccc(CCNC(=O)C(Sc2ccccn2)c2ccccc2)cc1OC (stereo not drawn) -13.6%
CNC(=S)N1CCC(NC(=O)C(Cc2ccc(F)cc2)NC(C)=O)CC1 (stereo not drawn) 0.163%
COc1ccc(OC)c(-n2nnnc2SCC(=O)Nc2cc(C)ccc2OC)c1 -7.65%
COc1cccc(CNC(=O)CCC2CCCN(C(=O)c3cc(C)[nH]n3)C2)c1 (stereo not drawn) -5.25%
O=C(CSc1nnc(-c2cccnc2)n1Cc1ccco1)c1ccc(Cl)cc1 -9.79%
CSc1ncccc1C(=O)NC1CCCCCC1 -8.2%
COc1ccc(CN2CCCC(C(=O)c3ccc(Cl)cc3)C2)cc1Cn1cncn1 (stereo not drawn) 0.371%
O=C(Nc1nnc(SCc2ccc(Cl)cc2Cl)s1)C1COc2ccccc2O1 (stereo not drawn) -4.92%
CCOc1ccccc1C(=O)NCCCn1ccnc1 -1.75%
Cc1ccc(NC(=O)c2ccccn2)cc1S(=O)(=O)N1CCOCC1 -1.07%
CCCn1c(=O)c2ccccc2n2c(SCC(=O)/C(C#N)=C(\C)N)nnc12 1.09%
O=C(N/N=C/c1ccc([N+](=O)[O-])cc1)c1c[nH]c2ccccc12 0.458%
O=C1OCC2=C1C(c1ccccc1)CC(=O)N2c1cccc(F)c1 (stereo not drawn) 2.06%
COc1cc2[nH]c(=S)n(Cc3ccc(F)cc3)c(=O)c2cc1OC 6.91%
CCCc1nc(NCc2ccc3c(c2)OCO3)c2nnn(Cc3ccccc3Cl)c2n1 -3.33%
Cc1[nH][nH]c(=O)c1C(c1ccc2c(c1)OCO2)c1c(C)[nH][nH]c1=O -2.58%
O=C(c1cc(=O)c2ccccc2o1)N1CCN(c2ccccc2)CC1 -7.27%
Brc1cc(/C=N/n2cnnc2)oc1Br 9.74%
CC(NC(=O)c1ccc(N2CCNCC2)c([N+](=O)[O-])c1)C12CC3CC(CC(C3)C1)C2 (stereo not drawn) -5.25%
COc1ccc(C(=O)COC(=O)COc2ccc(C)c(C)c2)cc1 -12.5%

Potency, active:
COCCOC(=O)c1sc(=S)n(CCOC)c1N 10 µM
CSc1nnc2c(n1)OC(c1cn(C)c3ccccc13)N(C(C)=O)c1ccccc1-2 (stereo not drawn) 3.98 µM
CCCCNC(=O)CSc1nc2ccc(NC(=O)CSc3nnc(N)s3)cc2s1 20 µM
CCOC(=O)C1=C(C)NC(=S)NC1c1cccs1 (stereo not drawn) 3.16 µM
CC(=O)c1ccc(S(=O)(=O)Nc2ccc(C(=O)NCC(c3ccccc3)N(C)C)cc2)cc1 (stereo not drawn) 2.82 µM
COc1ccc(C(=O)NC(=S)Nc2ccc(N3CCCC3)cc2)cc1OC 3.55 µM
CCc1ccc(Nc2nnc(SCC(=O)c3ccc4c(c3)NC(=O)CO4)s2)cc1 3.55 µM
COc1ccc(C)cc1-n1nnnc1SCC(=O)c1cc(C)n(Cc2ccco2)c1C 15.8 µM
Cc1ccc(Cl)cc1NC(=O)COC(=O)CC(C)(C)C 8.91 µM
CCOc1ccc(C(C)=O)cc1COC(=O)c1cnc(Cl)c(Cl)c1 0.708 µM
O=C(CN1CCN(C(=O)c2ccco2)CC1)Nc1ccc(Cl)c(C(F)(F)F)c1 17.8 µM
N#CCSc1nc2ccccc2c(=O)n1-c1ccccc1 12.6 µM
CC(=O)NC1C(Oc2ccc(C=O)cc2)OC(COC(C)=O)C(OC(C)=O)C1OC(C)=O (stereo not drawn) 3.55 µM
CCOc1ccc(CCNC(=O)C(CC)n2nc(C)n3c(cc4sccc43)c2=O)cc1OCC (stereo not drawn) 31.6 µM
COc1ccc([C@H]2[C@H](C(C)=O)N3N=Cc4ccccc4C3C23C(=O)OC(C)(C)OC3=O)cc1 (stereo partly drawn) 10 µM
CCOc1ccc(-n2c(O)c(/C=N/Nc3nc(C)cc(C)n3)c3ccccc3c2=O)cc1 5.01 µM
O=C(NCc1ccc2c(c1)OCO2)c1ccc2c(c1)C(=O)N(CC1CCCO1)C2=O (stereo not drawn) 1.58 µM
COc1ccc(-c2nc(N)sc2C2(O)C(=O)Nc3c(Br)cc(F)cc32)cc1OC (stereo not drawn) 11.2 µM
C=CCn1c(=O)c2ccccc2n2c(SCC(=O)N3CCCc4ccccc43)nnc12 4.47 µM
COc1ccc(/C=C/NC(=O)c2ccc(OC)cc2)cc1 2.82 µM
c1ccc(CSc2nnc(-c3ccco3)c(-c3ccco3)n2)cc1 2.82 µM
O=C1CSC(c2cccc(F)c2)N1c1ccccc1F (stereo not drawn) 14.1 µM
CCn1c(CSc2ncccn2)nnc1SCC(=O)N1c2ccccc2CC1C (stereo not drawn) 25.1 µM
Cn1c2c(c(=O)n(C)c1=O)C1c3ccccc3OCC1C(C)(C)O2 (stereo not drawn) 28.2 µM
